Laboratory results: PubChem BioAssay AID623911 (Vanderbilt High Throughput Screening Facility, 2012)
About 770 (37%) of roughly 2,100 compounds were called active.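 Rule for the calls: active = by-eye trace score of 1 for enhancers or -1 for inhibitors, so actives lie on both sides (some results past the limit were not filed as active); inactive = score 0, or 3 fluorescent, or 4 baseline rise.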 This is one part of the list.

These compounds were tested against G protein-activated inward rectifier potassium channel 2 (Homo sapiens) + G protein-activated inward rectifier potassium channel 1 (Homo sapiens) (UniProt P48051+P48549) (assay: GIRK1/2 thallium flux modulators, retest, confirmation, cell-based, HEK293 rmGlu8/hGIRK1/2, FluoZin-2 (AID 623911)). Details: HEK293 rmGlu8/hGIRK1/2, thallium flux FluoZin-2; actives lie on both sides; glutamate co-added at its EC20 level.
G protein-activated inward rectifier potassium channel 2 (Homo sapiens) + G protein-activated inward rectifier potassium channel 1 (Homo sapiens), sequence (P48051 whole entry, looked up): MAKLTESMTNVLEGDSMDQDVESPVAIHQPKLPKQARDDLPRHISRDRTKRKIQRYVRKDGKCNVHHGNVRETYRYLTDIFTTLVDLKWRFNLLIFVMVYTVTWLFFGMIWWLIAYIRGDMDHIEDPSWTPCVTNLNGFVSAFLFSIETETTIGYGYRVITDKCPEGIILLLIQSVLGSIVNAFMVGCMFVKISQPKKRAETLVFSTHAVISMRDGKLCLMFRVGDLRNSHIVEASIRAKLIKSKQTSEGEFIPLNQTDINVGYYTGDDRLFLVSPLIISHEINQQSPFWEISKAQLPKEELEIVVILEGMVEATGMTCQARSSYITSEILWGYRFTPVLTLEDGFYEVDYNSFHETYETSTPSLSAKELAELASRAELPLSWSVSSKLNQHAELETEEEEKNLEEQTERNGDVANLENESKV
G protein-activated inward rectifier potassium channel 2 (Homo sapiens) + G protein-activated inward rectifier potassium channel 1 (Homo sapiens), sequence (P48549 whole entry, looked up): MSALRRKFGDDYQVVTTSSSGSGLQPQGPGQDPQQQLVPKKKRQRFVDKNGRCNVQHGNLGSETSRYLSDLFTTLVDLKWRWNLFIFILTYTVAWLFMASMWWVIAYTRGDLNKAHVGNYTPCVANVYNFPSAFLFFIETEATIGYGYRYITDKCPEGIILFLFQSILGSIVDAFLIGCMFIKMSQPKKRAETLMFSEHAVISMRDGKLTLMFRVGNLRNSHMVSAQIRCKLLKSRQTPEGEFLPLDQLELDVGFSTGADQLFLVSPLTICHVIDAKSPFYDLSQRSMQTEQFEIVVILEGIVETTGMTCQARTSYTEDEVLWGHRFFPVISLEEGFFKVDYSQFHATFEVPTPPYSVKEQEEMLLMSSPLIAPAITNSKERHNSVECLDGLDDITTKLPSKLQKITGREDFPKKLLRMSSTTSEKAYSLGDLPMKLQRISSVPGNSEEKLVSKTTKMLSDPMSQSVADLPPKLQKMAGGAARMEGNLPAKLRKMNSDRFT

| Compound | manual score |
| --- | --- |
| O=C(/C=C/c1ccccc1)C1C(=O)c2ccccc2C1=O | 1 (active) |
| CC(=O)/C(=N\Nc1ccc(Cl)cc1Cl)Sc1cccc2cccnc12 | 0 (inactive) |
| C/C(=N\NC(N)=S)c1ccc(Cl)s1 | 0 (inactive) |
| O=c1c2cc(Br)ccc2nc(-c2cccc(C(F)(F)F)c2)n1O | 1 (active) |
| CCCOC(=S)NC(=O)c1sc2ccccc2c1Cl | 1 (active) |
| COc1ccc(C(=O)NC(=S)N(Cc2ccccc2)Cc2ccccc2)cc1 | 1 (active) |
| CCOC(=O)c1ccccc1NC(=O)CSc1nnc(COc2ccccc2)n1CC | -0.5 (inactive) |
| NC(=O)c1noc(C(=O)N(CC(=O)NC2CCCC2)Cc2ccc3c(c2)OCO3)c1N | 0 (inactive) |
| COc1ccc(NC(=O)Nc2cc(C)ccc2OC)cc1 | 1 (active) |
| Cc1ccc(NC(=O)Cn2cccc2)cc1Cl | 0 (inactive) |
| O=C(Nc1ccc(O)c(-c2nc3ccccc3s2)c1)C1=COCCO1 | 0 (inactive) |
| O=C(NC(=S)Nc1ccccc1N1CCOCC1)c1cccs1 | 0 (inactive) |
| O=C(C1CCN(S(=O)(=O)c2cccc3cccnc23)CC1)N1CC=C(c2ccccc2)CC1 | -1 (active) |
| COc1ccc2cc(Br)ccc2c1CC(=O)NC1CC(C)(C)NC(C)(C)C1 | 0 (inactive) |
| CC1=C(n2nnc3ccccc32)C(c2ccccc2)C(C#N)=C(N)O1 (configuration not stated) | 0 (inactive) |
| CN(C)S(=O)(=O)N(CC(=O)Nc1ccc2ccccc2c1)c1ccccc1 | 1 (active) |
| C=C(C)C1CC=C(C)/C(=N/NC(=O)COc2ccc(C)cc2)C1 (configuration not stated) | 0 (inactive) |
| CCCn1c(=O)c2ccccc2n2c(SCCOc3ccccc3F)nnc12 | -1 (active) |
| Cc1cc(C)nc(N2CCCC(C(=O)NCCc3ccc(F)cc3)C2)n1 (configuration not stated) | 0 (inactive) |
| CC1=NN(/C(=N\c2nnc(C)s2)Nc2ccccc2)[C@H](c2cccc3ccccc23)S1 | 0 (inactive) |
| CCCOC(=O)c1ccc(NC(=O)c2ccoc2C)cc1 | 0.5 (inactive) |
| Cc1ccc(C2C3=C(NCCN=C3c3ccccc3)C(=O)N2c2ccccc2)cc1 (configuration not stated) | -1 (active) |
| CC/C(=N\NC(=S)Nc1ccc(OC)cc1)c1ccc(OC(F)F)cc1 | 0 (inactive) |

| Compound | manual score |
| --- | --- |
| N#CC1=C(N)Oc2n[nH]c(-c3cccs3)c2C1c1ccoc1 (configuration not stated) | 0 (inactive) |
| COc1ccccc1NC(=O)COc1ccc(Br)cc1CO | 0 (inactive) |
| COc1ccc(NC2=Nc3cccc4cccc2c34)cc1OC | 0 (inactive) |
| Cc1nccn1CCc1nc(N)nc(N)n1 | 0 (inactive) |
| O=C(Cn1c(=O)[nH]c2ccsc2c1=O)NC1CCCCCC1 | 0 (inactive) |
| COc1cc(NC(=O)CCn2c(=O)[nH]c3ccsc3c2=O)cc(OC)c1 | 0 (inactive) |
| Cc1cccc2sc(NC(=O)Cn3cccc3)nc12 | 0 (inactive) |
| O=C(NC(=S)N1CCc2ccccc21)c1ccccc1Br | 1 (active) |
| N#CC1=C(N)SC(N)=C(C#N)C1CCc1ccccc1 | 0 (inactive) |
| CCC1CCCCN1C(=O)CSc1nnc(-c2ccco2)o1 (configuration not stated) | 0 (inactive) |
| CC1=NCCN1S(=O)(=O)c1cc(Cl)ccc1Cl | 0 (inactive) |
| COc1cccc(NC(=O)CSc2nc(N)cc(N)n2)c1 | 0 (inactive) |
| Cc1cc(C(F)(F)F)c2c(=O)[nH]c(=O)n(Cc3ccccc3)c2n1 | 0 (inactive) |
| CCCCCC/C(C)=C1/SC(=S)NC1=O | 1 (active) |
| FC(F)Oc1ccccc1NC(=S)Nc1cccc(Cl)c1Cl | 1 (active) |
| CCOc1ccc(C(=O)NC(=S)N(Cc2ccccc2)Cc2ccccc2)cc1 | 1 (active) |
| CCN(CC)c1ccc(C(=O)NC(=S)N2CCN(Cc3ccc4c(c3)OCO4)CC2)cc1 | 0 (inactive) |
| CCOC(=O)N1CCN(C(=O)CSc2nc3c(c(=O)n2-c2ccccc2OC)SCC3)CC1 | 0 (inactive) |
| CC1(C)Cc2cccc(OCC(=O)Nc3ccccc3N3CCOCC3)c2O1 | -0.5 (inactive) |
| O=C1CN(C(=O)CSc2nc3ccccc3c(=O)n2Cc2ccc(F)cc2)c2ccccc2N1 | 0.5 (inactive) |
| CCN=c1scc(-c2ccco2)n1/N=C/c1ccc(O)cc1 | 0 (inactive) |
| CCCOc1cccc(C(=O)NC(=S)Nc2cccc(C(F)(F)F)c2)c1 | 0 (inactive) |
| Cc1sc2nc(C(C)C)nc(SCC(=O)NCc3ccco3)c2c1C | 1 (active) |

| Compound | manual score |
| --- | --- |
| COc1ccc(-c2c3c(=O)n(C)c(=O)n(C)c3cn2-c2ccccc2)cc1 | 0 (inactive) |
| CC1Cc2nc(SCC(=O)Nc3nc4ccccc4s3)n(C)c(=O)c2S1 (configuration not stated) | -0.5 (inactive) |
| Cc1ccc(Nc2n[nH]c(C)c2[N+](=O)[O-])cc1C | -0.5 (inactive) |
| Nc1sccc1C(=O)c1ccccc1 | 0 (inactive) |
| O=C1c2ccccc2NC(c2ccc(-c3cccc(Cl)c3)o2)N1O (configuration not stated) | 0.5 (inactive) |
| O=C(NNc1ccccc1Br)C(=O)n1ccc2ccccc21 | 0 (inactive) |
| Cc1ccc(NC(=S)Nc2ccc(Cl)c(Cl)c2)c(OC(F)F)c1 | 1 (active) |
| S=C(NCc1cccs1)Nc1cccc(Cl)c1 | 1 (active) |
| O=C(Nc1nnc(-c2cccs2)o1)c1cccc(Oc2ccccc2)c1 | 1 (active) |
| CCOC(=O)CSc1nc2c(sc(=S)n2-c2ccccc2OC)c(=O)n1Cc1ccco1 | -1 (active) |
| Cc1ccc(C2CC2c2n[nH]c(=S)n2-c2ccc(C)cc2)cc1 (configuration not stated) | 0 (inactive) |
| CCC1(C)Cc2c(sc3[nH]c(=S)n(Cc4ccccc4)c(=O)c23)CO1 (configuration not stated) | 1 (active) |
| CCN(CC)c1nc(C)nc2c1cnn2CCc1ccccc1 | 0 (inactive) |
| CCOC(=O)c1sc(NC(=S)NC(=O)c2ccco2)nc1C | 1 (active) |
| CCCCn1c(SCC(N)=O)nc2c(sc3ccccc32)c1=O | 0 (inactive) |
| CCOc1ccc(NC(=O)NC23CC4CC(CC(C4)C2)C3)cc1 | 1 (active) |
| O=C(COC(=O)CCC1CCCC1)Nc1nc2c(F)c(F)c(F)cc2s1 | 0.5 (inactive) |
| CCCCOc1ccccc1C1C(C(=O)OC)=C(C)N(C)C(C)=C1C(=O)OC | -1 (active) |
| O=C(Oc1ccccc1C(=S)N1CCCCC1)c1cc([N+](=O)[O-])cc([N+](=O)[O-])c1 | -1 (active) |
| Oc1c(Cl)cc(Cl)c2c1NCCC2 | 0 (inactive) |
| CCCOC(=O)NC(CC)COC(=O)Nc1cccc(C)c1C (configuration not stated) | 0 (inactive) |
| CCCn1c(SC(C(=O)Nc2cc(C)ccc2OC)c2ccccc2)nc2ccccc2c1=O (configuration not stated) | 0 (inactive) |
| Cn1c(NCc2cccc(Br)c2)nc2ccccc21 | -1 (active) |

| Compound | manual score |
| --- | --- |
| O=C(Nc1ccccc1C(=O)N/N=C/c1ccco1)c1ccccc1 | 0.5 (inactive) |
| Cc1cccc(C(=O)NC(=S)Nc2ccccc2C(F)(F)F)c1 | 0 (inactive) |
| CC(C)CNC(=S)NC(=O)c1ccc(Cl)cc1Cl | 1 (active) |
| N#C/C(=C\c1ccc(N2CCOCC2)o1)c1nc2ccccc2[nH]1 | 3 (inactive) |
| Cc1ccc2nsnc2c1S(=O)(=O)Nc1cccc2nsnc12 | 1 (active) |
| Cc1cccc(C)c1NC1=NC(=S)N(c2ccc(N(C)C)cc2)C1(C)C | 0 (inactive) |
| CCCN(CCC)CCNC(=O)C(NS(=O)(=O)c1ccc2c(c1)CCC(=O)N2)c1ccccc1 (configuration not stated) | 0 (inactive) |
| CCNC(=S)N/N=C(\C)c1ccc(Cl)s1 | 0 (inactive) |
| CCCCCCCC1CC(CSC(=N)N)OC1=O (configuration not stated) | -1 (active) |
| O=C(NC(=S)Nc1ccc(N2CCCCC2)cc1)c1ccco1 | 1 (active) |
| CC(NC(=O)c1ccccc1NC(=O)CSc1nnnn1C)c1ccccc1 (configuration not stated) | 0 (inactive) |
| Cc1ccnc(NC(=S)NC(=O)/C=C/c2ccco2)c1 | 0 (inactive) |
| Cc1nc(C)c(C(=O)Nc2ccc(Oc3ccccc3)cc2)o1 | 1 (active) |
| CN(C)c1ccc(/C=N\NC(=S)SCN2C(=O)C3CCC(C)(C2=O)C3(C)C)cc1 (configuration not stated) | 0 (inactive) |
| Clc1ccccc1-c1nnc2sc(-c3ccc4c(c3)OCO4)nn12 | 0 (inactive) |
| COC(=O)c1nc(NC(C)=O)n[nH]1 | 0 (inactive) |
| CCCC1COC(Cn2cncn2)(c2ccc(C)cc2)O1 (configuration not stated) | 0 (inactive) |
| Oc1cccc(Nc2nc(NCC3CCCO3)c3ccccc3n2)c1 (configuration not stated) | -1 (active) |
| Cc1sccc1C1C(C#N)=C(N)SC(N)=C1C#N | 0 (inactive) |
| CC1CCN(C(=S)NC(=O)c2ccccc2)CC1 | 1 (active) |
| CC1CCCC(NC(=S)NC(=O)c2ccccc2Br)C1C (configuration not stated) | 0 (inactive) |
| COc1ccc2cc(C(=O)Nc3ccccc3)sc(=O)c2c1OC | 0 (inactive) |
| O=C(N/N=C(\c1ccccc1)c1cccnc1)C(O)(c1ccccc1)c1ccccc1 | -1 (active) |

| Compound | manual score |
| --- | --- |
| S=c1[nH]ccn1-c1cccc(Cl)c1 | 0 (inactive) |
| CN(C)S(=O)(=O)c1cccc(NC(=O)COc2cccc(C#N)c2)c1 | 0 (inactive) |
| CCOC(=O)/C(=C/C=C1\Sc2ccccc2N1CC)C(C)=O | 3 (inactive) |
| CC(=O)c1sc(NC(=O)c2cc(-c3ccccc3)nn2-c2ccccc2)nc1C | 1 (active) |
| Cc1cccc(OCC(=O)Nc2ccccc2N2CCN(C(=O)C(C)C)CC2)c1C | -1 (active) |
| C=CCN(CC=C)C(=S)NC(=O)c1ccc(C)c(Br)c1 | 1 (active) |
| COC(=O)CSc1nc2ncccc2[nH]1 | 0 (inactive) |
| O=C(C1CCCN(Cc2cccs2)C1)N1CCCCCC1 (configuration not stated) | 0 (inactive) |
| CCCCOC(=S)NC(=O)c1sc2ccccc2c1Cl | 1 (active) |
| O=c1c(O)c(-c2cccs2)oc2ccc(Cl)cc12 | 3 (inactive) |
| O=C(NCc1ccccc1)c1ccc2c(=O)n(CCCN3CCCC3=O)c(=S)[nH]c2c1 | 0 (inactive) |
| CCc1cc(C(=O)NNC(=S)Nc2cc(C)ccc2C)cs1 | 1 (active) |
| NC(=O)Nc1cccc2ccccc12 | 0 (inactive) |
| CCc1ccc(C(=O)OCC(=O)Nc2cccc(S(=O)(=O)NC3=NCCCCC3)c2)cc1 | 1 (active) |
| N/C(=N/O)c1nc(N2CCCC2)nc(N(c2ccccc2)c2ccccc2)n1 | -1 (active) |
| CCNC(=S)N/N=C/c1c(Cl)cccc1Cl | 0.5 (inactive) |
| Cc1cc(Cl)ccc1OCC(=O)Nc1ccccc1N1CCOCC1 | -1 (active) |
| FC(F)(F)c1cccc(NC(=S)NCc2ccccc2)c1 | 1 (active) |
| CCC(=O)Oc1ccc(C/C(=N\O)c2ccc(O)cc2O)o1 | 0 (inactive) |
| CC1(C)Cc2c(sc3[nH]c(=S)n(Cc4ccccc4)c(=O)c23)CO1 | 1 (active) |
